# Data as given in PubChem BioAssay (NCATS).
# A number with no mark means an inactive call. Records with an inconclusive call do not appear. Active and inactive are the calls of the source. Unless noted, calls come from the whole dose curve; as a rule, active = well fitted curve in either direction with a large enough effect (not every such curve was filed as active); inconclusive = small, poorly fitted or top-dose-only effect, or another doubt; inactive = flat fitted curve, though single readings scatter.
# What was measured:
# [1] = AP1 Signaling Pathway (AID 357); details: ME-180 AP-1-bla reporter, EGF-induced, beta-lactamase ratio, 5 h; at 7.69 µM (top of the series) unless noted;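 note: ME-180 reporter cells stimulated with EGF at its EC50 level; % is set by controls: 0 for no effect and ±100 for the full control effect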
# Method in brief: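 Beta-lactamase reporter under AP-1 response element, ME-180 background. Stimulus: EC50 EGF. Compound exposure 5 h, 37 °C. Detection: CCF4, 2.5 h RT, 460/530 nm. Values: AC50 from titration.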
# [2] = target: Cytochrome P450 1A2 (Homo sapiens) (UniProt P05177); experiment: p450-cyp1a2 (AID 410; calls by dose curve; note: potency is the fitted concentration of half-maximal effect;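 for activity change, negative = inhibition: -100% = full effect of reference inhibitor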)
# Sequence of Cytochrome P450 1A2 (Homo sapiens) (P05177 whole entry, looked up): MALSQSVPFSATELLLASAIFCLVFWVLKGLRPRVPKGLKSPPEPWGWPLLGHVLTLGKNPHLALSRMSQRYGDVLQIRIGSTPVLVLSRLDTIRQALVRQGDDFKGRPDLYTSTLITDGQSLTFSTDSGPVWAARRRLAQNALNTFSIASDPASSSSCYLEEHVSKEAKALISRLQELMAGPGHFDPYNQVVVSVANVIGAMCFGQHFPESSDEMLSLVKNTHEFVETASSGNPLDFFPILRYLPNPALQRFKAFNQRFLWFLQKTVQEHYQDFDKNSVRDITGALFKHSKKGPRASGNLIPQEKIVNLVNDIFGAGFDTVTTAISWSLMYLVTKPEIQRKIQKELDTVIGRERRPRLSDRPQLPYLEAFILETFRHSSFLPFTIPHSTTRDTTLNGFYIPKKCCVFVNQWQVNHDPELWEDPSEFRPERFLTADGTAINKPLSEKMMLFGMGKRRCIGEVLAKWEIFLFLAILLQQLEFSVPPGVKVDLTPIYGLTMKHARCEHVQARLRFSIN
# Method in brief: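 Human CYP1A2 (20nM) demethylated Luciferin-ME at its Km (100uM) in 100mM KPO4. After 10 min compound preincubation, NADPH regeneration ran the reaction 60 min at room temperature. Luciferin was read by luminescence, normalized to 57 uM furafylline.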
# [3] = NFAT Signaling Pathway (AID 444); details: Jurkat NFAT-bla M1, carbachol, beta-lactamase ratio, 5 h; at 7.69 µM (top of the series) unless noted;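 note: carbachol stimulus at about its EC50 of 1 µM final; % is set by controls: 0 for no effect and ±100 for the full control effect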
# Method in brief: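 Read-out: CCF4 FRET ratio (460 nm/530 nm) after 1 h RT dye loading, used for %activity and AC50 from titration series. Cells: Jurkat NFAT-β-lactamase/M1 line, treated with compound plus 1 uM carbachol for 5 h, 37 °C.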
# [4] = Stat Signaling Pathway (AID 446); details: ME-180 (cervical carcinoma) SIE beta-lactamase reporter, IL-6 stimulated, 5 h; at 7.69 µM (top of the series) unless noted;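 note: ME-180 cervical cancer cells given 40 pM IL-6 alongside compound; SIE-controlled beta-lactamase reporter measured as 460/530 nm FRET emission ratio; % is set by controls: 0 for no effect and ±100 for the full control effect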
# Method in brief: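 IL-6/STAT signaling read in ME-180 cells via an SIE beta-lactamase reporter. Stimulus was 40 pM IL-6 (its AC50) for 5 hrs, so both activation and inhibition register.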
# [5] = target: Mitogen-activated protein kinase 10 (Mus musculus) (UniProt Q61831); experiment: JNK3 AlphaScreen Assay (AID 530);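 note: kinase came from lysate of stimulated human HepG2 cells; signal reports phosphorylation of biotinylated GST-cJun 1-79 at Ser73 with 10 µM ATP; % is set by controls: 0 for no effect and ±100 for the full control effect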
# Method in brief: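 Room-temperature AlphaScreen kinase assay; pre-activated HepG2 lysate as JNK3 source, biotin-GST-cJun(1-79) substrate, 10 uM ATP, compound 15 min preincubation.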
# [6] = target: 3',5'-cyclic-AMP phosphodiesterase 4B (Homo sapiens) (UniProt Q07343); experiment: qHTS Assay for Inhibitors of PDE-IV (AID 607; active = well fitted activation curve with a large enough effect in the main read-out, with a control signal flat, not every such curve was filed as active; note: % of control where 0% means no effect)
# Sequence of 3',5'-cyclic-AMP phosphodiesterase 4B (Homo sapiens) (Q07343 whole entry, looked up): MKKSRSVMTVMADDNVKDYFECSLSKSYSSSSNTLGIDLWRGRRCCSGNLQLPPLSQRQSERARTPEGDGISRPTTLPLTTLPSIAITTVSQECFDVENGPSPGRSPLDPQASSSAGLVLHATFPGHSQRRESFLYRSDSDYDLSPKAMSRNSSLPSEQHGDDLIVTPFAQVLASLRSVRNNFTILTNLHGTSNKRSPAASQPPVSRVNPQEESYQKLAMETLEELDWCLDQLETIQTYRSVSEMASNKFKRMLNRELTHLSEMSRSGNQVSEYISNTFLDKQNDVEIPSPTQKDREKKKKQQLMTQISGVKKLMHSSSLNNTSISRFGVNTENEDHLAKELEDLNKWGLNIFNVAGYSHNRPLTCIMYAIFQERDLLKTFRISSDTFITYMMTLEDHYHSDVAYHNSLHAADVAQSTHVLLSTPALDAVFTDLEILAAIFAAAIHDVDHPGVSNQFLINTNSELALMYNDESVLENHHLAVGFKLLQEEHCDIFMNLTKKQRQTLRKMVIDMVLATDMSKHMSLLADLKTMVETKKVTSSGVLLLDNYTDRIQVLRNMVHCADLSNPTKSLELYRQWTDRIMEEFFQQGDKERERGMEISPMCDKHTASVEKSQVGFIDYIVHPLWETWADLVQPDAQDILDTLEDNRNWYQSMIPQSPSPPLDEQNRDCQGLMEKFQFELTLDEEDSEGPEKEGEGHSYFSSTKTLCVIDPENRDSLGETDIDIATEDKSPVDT
# Method in brief: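 Live HEK293 cells with a modified cyclic nucleotide-gated (CNG) channel report intracellular cAMP via membrane-potential dye fluorescence (ex 535/em 590 nm). Endogenous PDE-IV was targeted. Compounds were tested at up to 22.9 uM final; RO 20-1724 100 uM served as control.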
# [7] = target: Cytochrome P450 3A4 (Homo sapiens) (UniProt P08684); experiment: qHTS Assay for Inhibitors and Substrates of Cytochrome P450 3A4 (AID 884; active = well fitted curve in the direction sought with a large enough effect; an effect the other way counts as inactive or inconclusive; note: potency is the fitted concentration of half-maximal effect; nearly all actives have a fitted effect of over 50% in size)
# Sequence of Cytochrome P450 3A4 (Homo sapiens) (P08684 whole entry, looked up): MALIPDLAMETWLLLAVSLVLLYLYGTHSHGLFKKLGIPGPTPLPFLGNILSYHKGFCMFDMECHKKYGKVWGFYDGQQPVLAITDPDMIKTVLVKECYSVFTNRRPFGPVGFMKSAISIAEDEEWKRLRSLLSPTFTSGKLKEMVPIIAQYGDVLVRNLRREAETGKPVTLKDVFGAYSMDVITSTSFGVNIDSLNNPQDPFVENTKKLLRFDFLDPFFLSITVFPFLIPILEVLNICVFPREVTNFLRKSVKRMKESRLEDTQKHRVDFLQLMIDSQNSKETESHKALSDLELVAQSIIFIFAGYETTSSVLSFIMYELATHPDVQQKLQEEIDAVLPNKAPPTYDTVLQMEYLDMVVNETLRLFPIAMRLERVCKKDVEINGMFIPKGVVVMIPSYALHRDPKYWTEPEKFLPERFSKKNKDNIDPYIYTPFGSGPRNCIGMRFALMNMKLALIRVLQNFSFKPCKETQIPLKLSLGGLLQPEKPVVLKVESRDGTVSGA
# Method in brief: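 20 nM human CYP3A4 with 25 uM Luciferin-PPXE (at KM) in 200 mM KPO4, preincubated 10 min with compound; NADPH regeneration started a 60 min RT reaction. Luciferin detected by luminescence, normalized to 57 uM ketoconazole as full inhibition.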
# [8] = target: Cytochrome P450 3A4 (Homo sapiens) (UniProt P08684); experiment: qHTS Assay for Activators of Cytochrome P450 3A4 (AID 885; active = well fitted curve in the direction sought with a large enough effect; an effect the other way counts as inactive or inconclusive; note: nearly all actives have a fitted effect of over 65% in size)
# Method in brief: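 Quantitative HTS format: compounds preincubated with 20nM human CYP3A4 and Luciferin-PPXE substrate at KM, reaction started by NADPH regeneration, stopped after 60 min, luciferase luminescence read 20 min later.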
# [9] = Primary qHTS for small molecule stabilizers of the endoplasmic reticulum resident proteome: Secreted ER Calcium Modulated Protein (SERCaMP) assay (AID 1508630; active = well fitted curve in the direction sought with a large enough effect; an effect the other way counts as inactive or inconclusive; note: % is set by controls: 0 for no effect and ±100 for the full control effect)
# Method in brief: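 GLuc-SERCaMP-expressing SH-SY5Y cells, pretreated 16 h with compound, are challenged with thapsigargin to empty ER calcium stores; after 4 h, coelenterazine is added directly to the medium and luminescence is imaged.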
# [10] = target: Glucocorticoid receptor (Homo sapiens) (UniProt P04150); experiment: GR-EFC Redistribution (AID 451; calls by dose curve; note: potency is the fitted concentration of half-maximal effect); details: CHO-K1 GR-EFC translocation, beta-gal luminescence, 2 h
# Sequence of Glucocorticoid receptor (Homo sapiens) (P04150 whole entry, looked up, the tested form may be a part): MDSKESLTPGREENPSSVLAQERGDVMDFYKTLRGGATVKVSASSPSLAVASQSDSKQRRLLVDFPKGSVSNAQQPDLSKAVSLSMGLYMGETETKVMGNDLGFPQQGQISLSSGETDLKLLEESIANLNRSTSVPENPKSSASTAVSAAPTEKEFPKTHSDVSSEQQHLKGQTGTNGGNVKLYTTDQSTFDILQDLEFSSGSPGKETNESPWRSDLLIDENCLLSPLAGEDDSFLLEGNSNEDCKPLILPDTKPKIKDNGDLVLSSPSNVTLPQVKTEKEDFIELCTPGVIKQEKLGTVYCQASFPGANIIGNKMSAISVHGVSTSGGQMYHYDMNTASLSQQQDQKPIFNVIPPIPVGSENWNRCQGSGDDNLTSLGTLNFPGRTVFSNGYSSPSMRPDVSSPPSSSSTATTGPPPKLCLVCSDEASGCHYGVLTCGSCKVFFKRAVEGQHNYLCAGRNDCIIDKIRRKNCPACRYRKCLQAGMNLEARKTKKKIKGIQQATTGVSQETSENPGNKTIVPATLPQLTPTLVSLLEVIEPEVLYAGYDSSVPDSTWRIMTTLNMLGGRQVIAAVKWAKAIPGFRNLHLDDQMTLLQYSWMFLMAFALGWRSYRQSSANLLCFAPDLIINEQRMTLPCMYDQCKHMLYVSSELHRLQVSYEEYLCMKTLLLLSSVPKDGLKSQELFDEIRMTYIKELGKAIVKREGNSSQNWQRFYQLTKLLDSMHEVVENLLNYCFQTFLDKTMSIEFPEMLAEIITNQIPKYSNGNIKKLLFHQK
# Method in brief: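 Translocation of GR-ED fusion to nuclear EA restores b-gal, read by luminescence after 1 h room-temperature detection. Engineered CHO-K1 biosensor cells, 1,000/well, exposed 2 h at 37 C to titrations up to 46 uM final.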
# [11] = target: Glucocorticoid receptor (Homo sapiens) (UniProt P04150); experiment: GR-GFP Redistribution (AID 450;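 active = compounds whose dose series gives a full or clear partial fitted curve of increased nuclear translocation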; note: potency is the fitted concentration of half-maximal effect); details: U2OS GR-GFP nuclear translocation, laser cytometry, 2 h
# [12] = target: Lysosomal acid glucosylceramidase (Homo sapiens) (UniProt P04062); experiment: Glucocerebrosidase-p2 (AID 348; in the data active = potency below about 10 µM; note: potency is the fitted concentration of half-maximal effect); details: purified GBA, blue fluorogenic substrate, 40 min
# Sequence of Lysosomal acid glucosylceramidase (Homo sapiens) (P04062 whole entry, looked up): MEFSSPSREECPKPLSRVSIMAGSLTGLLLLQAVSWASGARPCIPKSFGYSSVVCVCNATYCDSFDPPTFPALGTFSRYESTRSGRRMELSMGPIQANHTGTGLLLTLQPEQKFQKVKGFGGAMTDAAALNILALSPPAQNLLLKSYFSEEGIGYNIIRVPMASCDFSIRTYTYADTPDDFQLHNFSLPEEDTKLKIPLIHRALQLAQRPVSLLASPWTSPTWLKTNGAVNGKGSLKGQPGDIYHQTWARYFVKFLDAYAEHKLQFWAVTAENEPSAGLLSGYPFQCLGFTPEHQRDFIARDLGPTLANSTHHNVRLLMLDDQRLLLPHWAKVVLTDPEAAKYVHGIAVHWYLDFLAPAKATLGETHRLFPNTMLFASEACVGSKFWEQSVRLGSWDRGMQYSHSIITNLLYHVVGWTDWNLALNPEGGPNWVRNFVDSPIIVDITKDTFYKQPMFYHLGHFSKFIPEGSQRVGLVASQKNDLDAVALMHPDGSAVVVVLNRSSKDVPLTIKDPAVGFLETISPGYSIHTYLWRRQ
# Method in brief: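 Compounds titrated from 0.6 nM upwards against 0.2 nM enzyme in pH 5.9 citric acid/KH2PO4, taurocholate, tween-20; blue fluorogenic substrate 80 uM, 40 min room temperature, stopped and read Ex 365/Em 440 for AC50.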
# [13] = target: Ubiquitin carboxyl-terminal hydrolase 1 (Homo sapiens) (UniProt O94782); experiment: Inhibitors of USP1/UAF1: Pilot qHTS (AID 504865; active = well fitted curve in the direction sought with a large enough effect; an effect the other way counts as inactive or inconclusive;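 note: rhodamine fluorescence freed from ubiquitin-rhodamine substrate followed over time; top concentration of the series differs between compounds; % is set by controls: 0 for no effect and ±100 for the full control effect; nearly all actives have a fitted effect of over 35% in size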)
# Sequence of Ubiquitin carboxyl-terminal hydrolase 1 (Homo sapiens) (O94782 whole entry, looked up): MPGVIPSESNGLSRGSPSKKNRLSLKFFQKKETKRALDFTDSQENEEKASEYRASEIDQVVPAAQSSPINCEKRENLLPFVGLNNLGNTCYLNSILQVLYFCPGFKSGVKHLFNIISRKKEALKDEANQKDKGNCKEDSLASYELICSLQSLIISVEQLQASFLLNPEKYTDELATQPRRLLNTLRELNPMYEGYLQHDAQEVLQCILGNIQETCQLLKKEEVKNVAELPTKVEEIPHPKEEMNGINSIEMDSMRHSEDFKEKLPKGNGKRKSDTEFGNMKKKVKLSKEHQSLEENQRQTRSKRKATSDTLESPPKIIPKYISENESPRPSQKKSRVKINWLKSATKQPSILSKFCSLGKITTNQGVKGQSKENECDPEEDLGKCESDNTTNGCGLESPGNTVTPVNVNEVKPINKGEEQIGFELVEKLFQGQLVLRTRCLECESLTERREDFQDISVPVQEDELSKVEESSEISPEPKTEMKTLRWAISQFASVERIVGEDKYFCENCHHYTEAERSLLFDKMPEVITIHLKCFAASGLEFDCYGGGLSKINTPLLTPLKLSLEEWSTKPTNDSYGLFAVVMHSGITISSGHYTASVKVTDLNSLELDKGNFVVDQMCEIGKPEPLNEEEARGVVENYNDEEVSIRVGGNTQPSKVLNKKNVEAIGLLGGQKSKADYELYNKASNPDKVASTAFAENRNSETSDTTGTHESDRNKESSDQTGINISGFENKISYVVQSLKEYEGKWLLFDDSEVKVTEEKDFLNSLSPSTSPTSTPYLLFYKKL
# Method in brief: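 USP1/UAF1 complex (1nM) preincubated with compound 15 min at room temperature, then Ub-Rho substrate (150nM final) added. Fluorescence read kinetically at 480/540 nm, 6 reads every 60 seconds. Buffer: 50mM HEPES pH 7.8, 0.5mM EDTA, 0.1 mg/ml BSA, 1mM TCEP, 0.01% Tween-20.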
SMILES,"activity change, negative = inhibition [1]",Potency [2],"activity change, negative = inhibition [3]","activity, negative = inhibition [4]",Potency [5],Potency [6],Potency [7],Potency [8],outcome [9],Potency [10],Potency [11],Potency [12],Potency [13]
N#Cc1cccc(NC(=O)N2CC[C@@]3(CCCN(S(=O)(=O)c4ccccc4)C3)C2)c1,-14%,25.1 µM (active),3.6%,-7.29%,inactive,inactive,3.16 µM (active),inactive,inactive,,,,
O=C(c1csnn1)N1CCC2(CCN(Cc3nccs3)CC2)CC1,-7.97%,inactive,-13.7%,-2.3%,inactive,inactive,,,inactive,> 46 µM,,,
COc1ccc2[nH]cc(CCNc3cc(-c4ccccc4CN(C)C)ncn3)c2c1,14.9%,,-12.7%,6.88%,inactive,inactive,,,inactive,> 46 µM,> 46 µM,,
COC(=O)N1CCC2(CCN(C(=O)Nc3cccc(F)c3)CC2)CC1,-21.3%,12.6 µM (active),-11.6%,22.8%,inactive,inactive,,,inactive,> 46 µM,,,
COc1ccc(Oc2ncc3nc(-c4cccs4)c(=O)n(Cc4cccs4)c3n2)cc1,,,-3.5%,,inactive,inactive,,,inactive,> 46 µM,> 9.22 µM,> 11.4 µM,
COc1cccc(Cn2c(=O)c(CCc3ccccc3)nc3cnc(OC)nc32)c1,-4.92%,12.6 µM (active),-14.6%,1.12%,,,2.51 µM (active),inactive,inactive,> 46 µM,> 9.22 µM,,
O=C(c1cnccn1)N1CCC[C@@]2(CCN(Cc3ccncc3)C2)C1,-3.77%,15.8 µM (active),7.13%,-5.95%,inactive,inactive,,inactive,inactive,> 46 µM,,,
CNc1nc(-c2ccc(C(=O)N(C)C)cc2)nc2ccccc12,7.59%,,23.4%,-0.956%,inactive,inactive,,,inactive,> 46 µM,> 46 µM,,inactive
